Experimental data: PubChem BioAssay (NCATS)
Records with an inconclusive call do not appear. Unmarked numbers belong to inactive results. The call rests on the fitted dose curve; in most records, active means well fitted curve in the direction sought with a large enough effect; inconclusive means small, poorly fitted or top-dose-only effect, or another doubt; inactive means no such curve, though single readings can be large or run the other way.

The compounds below were run against Glucagon-like peptide 1 receptor (Homo sapiens) (UniProt P43220) (assay: qHTS of GLP-1 Receptor Agonists: LOPAC Validation (AID 624148;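 further: luminescence from a luciferase reporter switched on by cAMP; 0% is about no effect; higher luminescence signal means agonism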)). Details: GLP-1R agonist cell assay; series mostly up to 46.1 µM; activation: at the top concentration.
Glucagon-like peptide 1 receptor (Homo sapiens), sequence (P43220 whole entry, looked up): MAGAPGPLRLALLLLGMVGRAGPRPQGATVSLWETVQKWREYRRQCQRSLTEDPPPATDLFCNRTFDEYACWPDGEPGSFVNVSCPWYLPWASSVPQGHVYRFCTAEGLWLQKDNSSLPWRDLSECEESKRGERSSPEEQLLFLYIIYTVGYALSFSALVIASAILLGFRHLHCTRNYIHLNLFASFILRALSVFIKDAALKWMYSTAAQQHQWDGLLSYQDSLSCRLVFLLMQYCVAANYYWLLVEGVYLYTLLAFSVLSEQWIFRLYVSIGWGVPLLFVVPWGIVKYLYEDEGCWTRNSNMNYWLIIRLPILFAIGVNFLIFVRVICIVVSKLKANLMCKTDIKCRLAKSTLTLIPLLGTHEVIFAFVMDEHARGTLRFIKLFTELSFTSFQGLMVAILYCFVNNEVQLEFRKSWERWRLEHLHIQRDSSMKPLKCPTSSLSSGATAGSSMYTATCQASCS
Source text: The overall goal of this project was to develop a novel assay for discovering small molecule ligands for class B1 G protein-coupled receptors (GPCRs). Very few agonists (or inverse agonists) with generally weak activity for this entire group of physiologically important receptors are known to date. To establish proof-of-principle that this critical bottleneck can be overcome with a suitable screening approach, our studies focused on the class B1 receptor for glucagon-like peptide-1 (GLP-1R), a potential therapeutic target for diabetes and neurodegenerative disease.
The assay was developed in a "mix and measure" format using a cell-based functional readout. Toward this goal, stably transfected HEK293 cell clones were established that co-express (i) a cAMP-responsive luciferase reporter gene, and (ii) GLP-1Rs that upon ligand interaction either stimulate (agonists) or inhibit (inverse agonists) luciferase activity. In different cell lines to be used for screening, expressed GLP-1Rs are specifically optimized for high sensitivity detection of either weak agonists (hypersensitive receptor) or inverse agonists (constitutively active receptor mutant). In addition, control cell lines were developed that express either the cAMP-responsive reporter gene without recombinant GLP-1Rs (enabling initial exclusion of GLP-1R independent effects of candidate probes), or the reporter gene together with wild type GLP-1Rs (for confirmation of probe activity at this receptor), or the reporter gene in combination with the constitutively active orphan receptor GPR119 (enabling initial exclusion of GLP-1R independent inhibitory effects of candidate inverse agonists).
To that end, this assay was optimized for 1536-well format and screened against the MLSMR.
NIH Molecular Libraries Probe Production Network [MLPCN]
NIH Chemical Genomics Center [NCGC]
PI Name: Martin Beinborn, Tufts Medical Center
In a white solid 1536-well plate, 6 uL of cells are dispensed in DMEM without phenol red, 10% Nu serum, and 1% pen-strep medium. The plates are then incubated for 12 hours at 37 deg C at 5% CO2 before 23 nL of compounds are added. After a 4-6 hr incubation at37 deg C and 5% CO2, 3 uL of detection reagent are added and after a 12 min incubation at RT, a luminescent read is obtained on the ViewLux.

Compound | activation [%]
CCN(CC)CCNC(=O)c1ccc(NS(C)(=O)=O)cc1 | -1.71
COC(=O)C1=CO[C@@H](O)[C@@H]2C(CO)=CC[C@H]12 | -1.86
CN(C)c1cc2c(Nc3ccc4c(cnn4Cc4ccccc4)c3)ncnc2cn1 | 15.6
C[N+](C)(C)CCO | -1.69
COc1ccccc1N1CCN(CCN2C(=O)CC3(CCCC3)CC2=O)CC1 | -0.992
O=C1NC(=O)/C(=C/c2ccc3c(c2)OC(F)(F)O3)S1 | -0.601
N[C@@H](Cn1ccc(=O)c(O)c1)C(=O)O | -1.97
COc1cccc2c1[C@@H]1CN(CCCCn3c(=O)[nH]c4c(sc5ncc(-c6ccccc6)nc54)c3=O)C[C@@H]1CO2 | -0.49
Cn1cnc2c(NCc3ccccc3)nc(NCCO)nc21 | -1.02
Brc1ccc([C@H]2CN3CCSC3=N2)cc1 | -1.15
NC(N)=NCCCCN=C(N)N | -1.44
CC(C)N(CCC(=O)c1ccc2ccccc2c1)Cc1ccccc1 | -1.48
O=[N+]([O-])c1ccc(-c2nc(-c3ccc(F)cc3)c(-c3ccncc3)[nH]2)cc1 | 5.39
Nc1ncnc2n[nH]c(Nc3ccc(F)cc3)c12 | 17.4
Cc1nn(-c2ccccc2)c(C)c1/C=N/N1CCN(Cc2ccccc2)CC1 | 4.82
Clc1ccc2c(c1)N=C(N1CCNCC1)c1ccccc1N2 | -1.86
O=C1NC(c2cccc([N+](=O)[O-])c2)=CCN1c1ccccc1O | 0.934
